# Compound activity from PubChem BioAssay.
# Only a sample is shown.
# aSyn 5UTR act: Activators via SNCA 5'UTR binding, MLPCN. activity score, % (tested at 7.5 µM), hits read low. AID 1814. 300,000 tested, 7.1% active. alpha-synuclein 5'UTR reporter, activators screen; in the data active = activity score below about -60%
# A number is an active result; 0 = inactive.
SMILES,aSyn 5UTR act
O=C(COC(=O)CCc1nc2ccccc2s1)Nc1nc(-c2ccccc2)cs1,-84.2
CC(/C=N\NC(=O)c1cc(C)oc1C)=C\c1ccccc1,-119
[O-]/C(=C(\C(=S)Nc1ccc(Cl)cc1)[n+]1ccccc1)c1ccc(OC(F)F)cc1,-79
COc1cc(/C=C2\SC(=S)N(CCC(=O)N3CCCCC3)C2=O)cc(OC)c1OC,-95
COc1ccc(C2CC(c3ccc(Cl)cc3)=NN2C(C)=O)cc1 (stereo not given),-115.9
C#CCOc1ccc(/C=C2\SC(=S)N(Cc3cccnc3)C2=O)cc1,-81.5
O=C(NC1CCCCC1)c1ccc([N+](=O)[O-])o1,-79
Clc1ccccc1-c1nnc(-c2cccnc2)o1,-139
COc1ccccc1N1CCN(C(=O)c2ccc3[nH]c(C)c(C)c3c2)CC1,0
COc1cccc(NC(=O)c2cccc(C)c2[N+](=O)[O-])c1,-76
C(=N\Nc1nc2ccccc2s1)/c1cccs1,-212
O=C(Nc1ccccn1)c1ccc(S(=O)(=O)N2CCCCCC2)cc1,-86.6
COc1ccc(/C=C2\SC(=S)N(CCCC(=O)Nc3ccc(O)cc3)C2=O)cc1,0
COc1cccc(N2C(C(C)=O)=NN(c3ccccc3)C2c2ccc(N3CCOCC3)cc2)c1 (stereo not given),-82
N=c1oc2ccccc2cc1-c1nc2ccccc2c(=O)[nH]1,-165.4
CSc1nc(-c2ccc(Cl)cc2)nn1S(=O)(=O)c1ccc(Cl)cc1,-74
C=CCc1ccc(OCc2ccc(C(=O)O)o2)c(OC)c1,-121
S=C(NN=C1CCCCCC1)Nc1ccc(Cl)cc1,-71
CN1CCc2c(sc3c2C(=O)NC(c2cccs2)N3)C1 (stereo not given),-102.8
Cc1ccc(NC(=O)c2ccc(OC(=O)c3cc4ccccc4o3)cc2)cc1,-124.1
Cn1c(SCc2ccc3c(c2)OCO3)nnc1-c1ccccc1,-80
O=C(O)Cc1sc(Nc2ccccc2)nc1-c1ccc(Cl)cc1,-149.4
CCOc1ncccc1C(=O)OCc1ccc(C(=O)OC)cc1,-126
O=C(Nc1cccc(O)c1)c1noc2c1CCCCC2,0
O=C1c2ccccc2-c2c1nc1c([n+]2[O-])CCCC1,-96.7
SMILES,aSyn 5UTR act
CC1CCC/C=C/C(=O)c2c(O)cc(O)cc2CC(=O)O1 (stereo not given),-153
COc1ccc(OCC(=O)Nc2cccc(NC(=O)COc3ccc(OC)cc3)n2)cc1,-135.6
COc1cc(/C=N/OCC(=O)NC2CCCCC2)ccc1OCc1ccccc1,-97.4
CC1Oc2ccccc2N(CC(=O)NCc2ccc3c(c2)OCO3)C1=O (stereo not given),-106.3
N#Cc1ccc(-c2cn3c(n2)SCC3)cc1,-143.8
CSc1ccc(-c2sc(Nc3cccc4ccccc34)n[n+]2-c2ccccc2)cc1,-143
Cc1cc(=O)oc2cc(NC(=O)C3CCCC3)ccc12,-85.2
Cc1cc(NC(=O)C(C)C)ncc1NC(=O)c1ccccn1,-88
Cc1csc(NC(=O)c2cc(C)oc2C)n1,-128
O=c1nc2sc3ccccc3n2c(=O)n1-c1ccc(Cl)cc1,-188.6
C/C(=N/NC(=O)c1cnccn1)c1cccs1,-65.2
Cc1cc(OCC(=O)N(C)Cc2ccccc2)ccc1Br,-68
Fc1ccccc1NC(=S)NCCc1ccccc1,-118
O=C(O)CN1C(=O)/C(=C\c2cccc(OCc3ccc(Cl)cc3Cl)c2)SC1=S,-105.5
Fc1ccc(-c2cnc(-c3cccs3)o2)cc1,-148
CN(C(=O)c1cccnc1)c1nc(-c2ccccc2)cs1,-128
COc1ccc(-c2cc(C(=O)Nc3ccc(C(N)=O)cc3)c3ccccc3n2)cc1OC,-99.0
Cc1ccc(NC(=S)NC(=O)C2CCCC2)cc1C,-131
Cc1cccc(NC(=O)CSc2nc(C)c(CC(=O)c3ccc(Br)cc3)c(C)c2C#N)c1C,0
CCOC(=O)c1cnc2c(C(=O)OCC)cnn2c1N,-63
CC(/C=N/NC(=O)c1cccnc1)=C\c1ccccc1,-124
COc1ccc(C(=O)NC(=O)Nc2ncccc2C)cc1,-139
CN(CC(=O)NCCc1ccccc1)Cc1ccco1,-81
CCc1nc2ccc(C(=O)NC3CCC(C)CC3)cc2nc1CC (stereo not given),-86
O=C(Nc1ccc(F)cc1F)c1cc2n(n1)C(C(F)(F)F)C1CCCCC1N2 (stereo not given),-69
SMILES,aSyn 5UTR act
CN1CCN(C(=O)c2ccc(COc3ccc(C(C)(C)C)cc3)o2)CC1,-99.4
NC(=O)c1c(NC(=O)c2cnccn2)sc2c1CCCC2,-217
CCOC(=O)N1CCN(C(=O)CSCC(=O)Nc2nc(-c3ccc(-c4ccccc4)cc3)cs2)CC1,-126
C=C(C)c1cccc(C(C)(C)NC(=O)Nc2ccc(C)cn2)c1,-90.9
CCc1ccccc1NC(=O)c1cc2ncc(Br)cn2n1,-79
CCN(C(=O)c1cc2c(=O)n3ccccc3nc2s1)C1CCCCC1,-71.0
COc1ccc(C(=O)N=c2sc3c(C)ccc(OC)c3n2C)cc1OC,-295
CSc1ccccc1NC(=O)c1cc2ncc(Br)cn2n1,-181.7
CSC1=NC(=O)/C(=C/c2ccc(SC)cc2)S1,-80.7
Cc1ccc(C2=NN(S(C)(=O)=O)C(c3cccs3)C2)cc1 (stereo not given),-146
CC(C)(C)n1nc(-c2ccc(Cl)cc2)c2c(N)ncnc21,0
CCCCCOc1ccc(CN2CCOCC2)cc1Cl,-154
O=C(c1cnn(-c2ccccc2)c1)c1ccccc1O,-106
c1ccc(COc2ccc(Nc3ncnc4nc[nH]c34)cc2)cc1,-85.0
Oc1ccc(/C=N/Nc2ncnc3c2ncn3Cc2ccccc2)cc1O,-67
O=C1CCN(CCc2ccccc2)CCN1CCSc1ccccc1,-69
CC(C)n1c(CN(C)Cc2ccccc2)nc2c1c(=O)n(C)c(=O)n2C,0
COc1ccc2[nH]c3c(=O)n(CCc4ccccc4)cnc3c2c1,-76
Cn1c(CN2CCCC2)nc2cc(NC(=O)c3ccc(Cl)cc3)ccc21,-62.8
CSc1ccc(/C=C/C(=O)c2c(O)cc(C)oc2=O)cc1,-117
CCN(CC)c1ccc(NC(=O)c2ccc3c(c2)OCO3)cc1,-133
COc1cc(C(=O)N=c2sc3c(C)ccc(OC)c3n2C)cc(OC)c1OC,-222
CCN1C(=O)/C(=C/C=C2/CCCN2C)OC1=S,-152
C#CCSc1nnc(-c2sc(-c3ccccc3)nc2C)n1C,-67
CC1=Nc2ccccc2N=C(N)C1c1ccccc1 (stereo not given),-124
SMILES,aSyn 5UTR act
Cc1c(C(=O)N2C[C@@H](C)O[C@@H](C)C2)oc2c(F)cccc12,-73
CCOC(=O)c1cnn(-c2ccc(C)cc2)c1N,-100
COc1ccc(CCN2CCC(Nc3nc4ccccc4n3Cc3ccc(F)cc3)CC2)cc1,0
COc1ccc(Cl)cc1C(=O)Nc1ccc2c(c1)OCCO2,-103.6
O=[N+]([O-])c1ccc(O)c(C=Nc2ccc3c(c2)OCCO3)c1,-62
O=C(CNC(=O)c1ccccc1F)c1ccccc1,-93
O=C(Nc1nc2c(Cl)cccc2s1)c1ccc([N+](=O)[O-])o1,-80
COc1ccc2c(c1)CCC1C2=NN(/C(C)=C/C(C)=O)C1c1cccc(F)c1 (stereo not given),-66.4
CCOC(=O)c1sc2nc(CSc3ccccc3)nc(N3CCCN(C)CC3)c2c1C,0
